# Screening data (PubChem)
# GBA activity: modulators of human glucocerebrosidase | P04062 | purified enzyme, resorufin glucoside fluorescence (screen aimed at inhibitors), 20 min | Potency, µM | 48,000 tested, 1.1% active | AID 360; in the data active = potency below about 15 µM; inconclusive = mostly about 16 µM to 33 µM;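 note: the screen sought inhibitors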
#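 Wild-type enzyme at 0.2 nM final in 50mM citric acid/KH2PO4, 10mM sodium taurocholate, 0.01% tween-20, pH 5.9, with resorufin beta-D-glucopyranoside at 30 uM final. Compounds titrated, 20 min at RT, red fluorescence read; AC50 from titration.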
# Luciferase inh: blocks Photinus pyralis firefly luciferase activity | P08659 | AID 411 | purified firefly luciferase, luminescence, 8 min | 72,000 tested, 2.2% active | Potency, µM (titrated, usually from 57.1 µM), inactives show at the top dose activity change, negative = inhibition, actives largely listed as inhibitors; note: % is set by controls: 0 for no effect and ±100 for the full control effect; nearly all actives have a fitted effect of over 40% in size
#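 Inhibition of light generation by firefly luciferase from ATP and luciferin was profiled with concentration-response curves per sample, ATP held at 10 uM within the enzyme's linear range. Plates were read by luminescence after an 8-minute ambient incubation.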
# TSHR agonist: agonists of human thyroid stimulating hormone receptor; 73,000 tested, 0.48% active; HEK293-CNG-TSHR cells (CNG channel as cAMP sensor), membrane potential dye, cAMP; AID 926; Potency, µM (doses to about 57.1 µM), for the others: at the top dose activation, usual class: activators; P16473; active = well fitted activation curve with a large enough effect in the main read-out, with a control signal flat, not every such curve was filed as active; inconclusive = small, poorly fitted or top-dose-only effect, or a change in a side signal; inactive = no such curve, though single readings can be large or run the other way; % of control where 0% means no effect;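 note: the control signal comes from parental cells without the receptor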
# Target sequence (P16473 whole entry, looked up): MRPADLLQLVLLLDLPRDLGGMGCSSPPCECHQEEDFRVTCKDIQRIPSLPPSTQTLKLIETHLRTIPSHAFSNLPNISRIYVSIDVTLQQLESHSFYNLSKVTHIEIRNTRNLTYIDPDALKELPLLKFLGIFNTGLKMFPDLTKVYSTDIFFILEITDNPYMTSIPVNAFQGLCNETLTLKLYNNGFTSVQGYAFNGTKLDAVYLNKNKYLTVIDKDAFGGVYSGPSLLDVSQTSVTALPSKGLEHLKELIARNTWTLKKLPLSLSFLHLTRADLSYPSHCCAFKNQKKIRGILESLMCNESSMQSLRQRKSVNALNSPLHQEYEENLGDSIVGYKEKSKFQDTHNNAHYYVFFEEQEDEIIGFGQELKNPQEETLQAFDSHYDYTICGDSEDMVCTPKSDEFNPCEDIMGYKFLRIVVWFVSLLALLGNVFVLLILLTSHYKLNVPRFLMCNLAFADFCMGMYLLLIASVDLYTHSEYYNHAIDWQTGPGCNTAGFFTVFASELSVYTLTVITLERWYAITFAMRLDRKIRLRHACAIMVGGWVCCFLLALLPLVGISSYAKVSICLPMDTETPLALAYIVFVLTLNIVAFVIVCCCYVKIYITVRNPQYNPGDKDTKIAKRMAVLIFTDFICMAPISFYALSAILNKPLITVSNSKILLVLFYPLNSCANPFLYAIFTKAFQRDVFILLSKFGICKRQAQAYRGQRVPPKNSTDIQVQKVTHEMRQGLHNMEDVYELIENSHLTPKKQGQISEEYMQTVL
#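 HEK 293 cells stably expressing TSHR and a cAMP-gated CNG channel; parental CNG-only cells as counterscreen. Cells preloaded 60 min with membrane potential dye plus 100 uM RO 20-1724, then compound 30 min; fluorescence read at 590 nm.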
# Bst PK mod: alters activity of Bacillus stearothermophilus pyruvate kinase | Potency, µM | AID 361 | purified pyruvate kinase, luminescence ATP production; ribose 5-phosphate activator present at AC10 | 51,000 tested, 1.2% active; in the data active = potency below about 11 µM; inconclusive = mostly about 12 µM to 25 µM;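 the screen sought inhibitors and activators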;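 note: scaled between full activation by ribose 5 phosphate and full inhibition by luteolin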
# HEK293 cAMP ctrl: counter-screen for TSHR agonists: cAMP increase in parental HEK293 | parental HEK293 CNG cAMP sensor, membrane potential fluorescence | Potency, µM (top dose mostly 57.1 µM), inactives show at the highest dose activation, usual class: activators | 73,000 tested, 2.5% active | AID 938; note: % of control where 0% means no effect; nearly all actives have a fitted effect of over 55% in size
#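 Parental HEK 293 cells stably expressing a cAMP-gated CNG channel were loaded with membrane potential dye containing 100 uM RO 20-1724 for 60 min. Compound added for 30 min; depolarization read as fluorescence intensity at 590 nm.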
# ERK AVP block: inhibitors of vasopressin-stimulated ERK signaling pathway; HEK293-V1b, vasopressin-stimulated pERK AlphaScreen; Potency, µM (top dose mostly 57.5 µM), inactives show at the highest dose activity, negative = inhibition, hits mostly inhibitors; 72,000 tested, 0.99% active; AID 995; note: % is set by controls: 0 for no effect and ±100 for the full control effect; nearly all actives have a fitted effect of over 55% in size
#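 V1b-HEK293 cells; cpd 30 min 37C; 25 nM vasopressin 5 min; lyse 10 min; AlphaScreen beads 5 hr RT. Normalized to DMSO basal and 25 nM vasopressin; AC50 by Hill fit.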
# An asterisk follows results filed as active; i = inactive; ? = inconclusive; / = no result given; [ ] = another dose, or the depositor's remark. Shown are actives, neighbours in structure and some others; about 6.1% of the full set was active somewhere. Unless noted, calls come from the whole dose curve; as a rule, active = well fitted curve in the direction sought with a large enough effect; inconclusive = small, poorly fitted or top-dose-only effect, or another doubt; inactive = no such curve, though single readings can be large; an effect the other way counts as inactive or inconclusive. Potency is the fitted concentration of half-maximal effect.
SMILES,GBA activity,Luciferase inh,TSHR agonist,Bst PK mod,HEK293 cAMP ctrl,ERK AVP block
CN1CCN(c2ccc(C(=O)c3ccc(F)cc3)cc2)CC1,/,25µM*,16%[11.4 µM],/,12%[11.4 µM],-31%
CC(C)=C[C@H]1[C@@H](COC(=O)c2ccccc2Cl)C1(C)C,/,-1%[11.4 µM],?,/,?,-7%[11.5 µM]
CCc1nnc(NC(=O)c2ccc(S(=O)(=O)NCC(C)C)cc2)s1,1.8*,1%,-4%,>57,-2%,-4%
N#Cc1nc(Cc2ccccc2)oc1N1CCN(c2ccccc2)CC1,>77,4%,?,>57,?,25µM*
Cc1ccc(NC(=O)c2cc(-c3ccco3)on2)cc1C,>77,-17%,0%,>57,19%,5%
COc1ccc(OC)c(NC(=O)C2COc3ccccc3O2)c1 (stereo not given),/,-2%,/,/,57%,-9%
Cc1ccc(S(=O)(=O)N(CC(=O)N2CCC(C(N)=O)CC2)Cc2ccc(F)cc2)cc1,/,-6%,4%,/,2%,-2%
O=c1c2ccccc2ncn1Cc1nc2ccccc2s1,>77,-37%,6%,i,2%,-18%
CCC(=O)Oc1ccc(C(CC)C(CC)c2ccc(OC(=O)CC)cc2)cc1 (stereo not given),/,0%[25.5 µM],/,>26,/,/
O=C(NC1=NCCS1)Nc1ccccc1,>77,16µM*,1%,i,2%,11%
CCCC[C@@H]1C[C@H]1C(NC(=O)c1cccnc1)c1ccc(Cl)cc1 (stereo not given in full),/,/,?,/,25µM*,?
O=C(c1ccco1)c1nnn(Cc2ccccc2)c1-c1ccccc1,/,2%,?,/,32µM*,21%
O=c1cc(CN2CCOCC2)c2c(ccc3ccccc32)o1,>77,-3%,?,>11,?,0%
CCn1c(C(=O)N2CCC(C(=O)NCc3cccs3)CC2)cc2sccc21,/,-1%,?,/,?,-10%
CC(C)=CC1C(C(=O)Nc2ccc(Br)cn2)C1(C)C (stereo not given),/,-1%,?,/,25µM*,5%
CCCCn1nnnc1NCc1cccnc1,>77,0%,-12%,>57,3%,-1%
Fc1cccc(Cl)c1/C=N\N=C1c2ccccc2-c2ccccc21,/,-1%[11.4 µM],5%[11.4 µM],/,10%[11.4 µM],-20%[11.5 µM]
Cc1cccn2cc(CCNC(=O)c3ccc(Br)o3)nc12,/,-1%,?,/,32µM*,/
CN(C)S(=O)(=O)c1ccc(C(=O)Nc2ccc(OCC(=O)N3CCOCC3)cc2)cc1,/,16µM*,2%,/,1%,-9%
N#Cc1c(-c2ccco2)cc(-c2ccc(F)cc2)nc1N,>77,1%,?,4.7*,?,5%
CCCn1c(NC(=O)c2ccc(C)cc2)nc2ccccc21,>77,-1%,?,>57,25µM*,1%
CCOC(=O)N1CCN(C(=O)C2CCCN(c3nc4ccc(OCC)cc4s3)C2)CC1 (stereo not given),/,?,-3%,/,10%,-16%
COC(=O)N1CCC2(CC1)CCN(c1ncccn1)CC2,/,1%[11.4 µM],-2%,/,-4%,1%
CN(C)S(=O)(=O)c1ccc2c(c1)/C(=C/c1cc3c([nH]1)CCCC3)C(=O)N2,/,25µM*,-22%,/,-19%,?
CCn1c(SCC(=O)Nc2ccccc2-c2ccccc2)nnc1-c1ccoc1C,>77,3%,?,>57,?,3%
SMILES,GBA activity,Luciferase inh,TSHR agonist,Bst PK mod,HEK293 cAMP ctrl,ERK AVP block
Cc1ccc(C(=O)NC2CCCCCC2)o1,>77,-10%,-12%,>57,6%,1%
Cc1ccccc1-c1nnc(-c2ccc(Cl)cc2)o1,/,-19%,?,/,?,20%
CC(C)CCn1c(N)c(S(=O)(=O)c2cccs2)c2nc3ccccc3nc21,>77,-6%,13µM*,>57,13%,-17%
O=C(Nc1ccc2c(c1)OCO2)c1ccncc1,/,-5%,0%,/,3%,-10%
FC(F)Sc1ccc(Nc2ncnc3nc[nH]c23)cc1,5.3*,-11%,2%[11.4 µM],i,-4%,?
CC[C@H](C(=O)c1cccs1)C(O)(C(F)(F)F)C(F)(F)F,/,2%[11.4 µM],/,/,-4%[11.4 µM],-10%[11.5 µM]
COCCn1c(SCC(=O)Nc2cccc(C(=O)OC)c2)nc2ccccc2c1=O,>77,0%,?,>57,?,-24%
Cc1cnc(CNc2ncnc3ccc(-c4ccoc4)cc23)cn1,/,-2%[2.29 µM],?,/,?,-10%
O=C(CCCN1C(=O)c2ccccc2C1=O)N1CCN(c2ccccn2)CC1,>77,-2%,-2%,>57,-3%,-21%
CSc1nsc(SCC(=O)N2CCc3ccccc32)n1,>77,1%,?,>57,25µM*,5%
CN(C)S(=O)(=O)c1ccc(S(=O)(=O)N(Cc2ccco2)Cc2ccccc2Cl)cc1,>77,2%,?,>57,13µM*,3%
CCc1ccccc1NC(=O)c1cc2sccc2n1C,/,-6%,?,/,32µM*,?
Cc1onc(-c2ccccc2Cl)c1C(=O)Nc1cccc2nsnc12,>77,-1%,?,>57,32µM*,8%
O=C1CSC(c2cn(-c3ccccc3)nc2-c2ccccc2)N1Cc1ccco1 (stereo not given),/,-1%,/,>57,18%,?
NCCC[C@@H](CC(=O)N[C@@H]1CCCC[C@H]1C(=O)N[C@H](CC(=O)N[C@@H](CCC(=O)O)CC(=O)O)Cc1ccccc1)NC(=O)C[C@H](Cc1c[nH]c2ccccc12)NC(=O)[C@@H]1CCCC[C@H]1N,/,/,7%,/,13%,/
O=[N+]([O-])c1cccc(/C=N\Nc2ccc3ccccc3n2)c1O,/,3.2µM*,-13%[11.4 µM],/,-5%[11.4 µM],-25%[11.5 µM]
Clc1ccc(-c2nnc(-c3ccccc3Cl)o2)cc1,/,13µM*,?,/,?,42%
CC1(C)CC(=O)c2cnc(N3CCN(c4ccccc4)CC3)nc2C1,?,1%,5%,>57,18%,7%
C[C@@]1(C(=O)O)NCCc2cc(O)c(O)cc21,/,-9%,5%,/,1%,?
O=C(O)CCC(=O)N1CCN(c2ccc(C(=O)c3ccc(F)cc3)cc2)CC1,>77,-3%,-23%,>57,-5%,-10%
COc1ccc(NC(=O)c2ccco2)c(OC)c1,>77,-7%,5%,>57,1%,-3%
CCOC(=O)c1c(N)sc(C(N)=O)c1C,/,0%,2%,/,3%,13µM*
Cc1cc(C)c2c(CC(=O)NCc3ccco3)coc2c1,>77,1%,32µM*,>57,17%,-18%
Cc1ccc(S(=O)(=O)N(CC(=O)O)Cc2cccc(C)c2)cc1,/,/,?,/,6%,/
Cc1cc(NC(=O)c2cc3ccccc3o2)cc(C)c1OCC(=O)N1CCOCC1,>77,16µM*,9%,/,4%,-3%
Cc1nn(CC(=O)NCc2ccccc2)c(=O)c2ccccc12,>77,-1%,0%,>57,2%,-17%
